In PubChem BioAssay (EPA / NIEHS) one finds outcome and AC50 data, which are given here for 31 molecules.

Active and inactive are the calls of the source. The calls were made as follows: active = hit-call score of the fitted dose curve at least 0.9, where 1 is the maximum; inactive = score below 0.9.

For assay [1], the target named is CCAAT/enhancer-binding protein beta (Homo sapiens) (UniProt P17676). Description: ATG_C_EBP_CIS: Attagene CIS-FACTORIAL HepG2 Assay for human CCAAT/Enhancer Binding Protein (C/EBP) beta (AID 2282927). Conditions: HepG2 Attagene cis-factorial transcription factor reporter; actives raise or lower the signal. An outline of the steps:
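Endogenous C/EBPb-driven reporter transcripts measured in transfected human HepG2 cells at 24 h via RT-PCR and capillary electrophoresis of labelled fragments. Activity fitted in both directions relative to DMSO baseline.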

A short description of assay [2]: ATG_AP_2_CIS: Attagene CIS-FACTORIAL HepG2 Assay for human Activator Protein 2 (AP-2) (AID 2282932). Conditions: HepG2 AP-2 cis-reporter, Attagene transcription factor profiling; actives raise or lower the signal. An outline of the steps: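 Endogenous transcription factor activity is reported through transfected multiplex reporter constructs in HepG2, after 24 h of compound exposure. Transcripts were quantified by RT-PCR and capillary electrophoresis of fluorescent fragments. Bidirectional fit against DMSO.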

The nature of assay [3]: ATG_BRE_CIS: Attagene CIS-FACTORIAL HepG2 Assay for human Bone Morphogenetic Protein (BMP) Response Element (BRE) (AID 2282933). Conditions: HepG2 BMP response element reporter, Attagene transcription factor profiling; actives raise or lower the signal. An outline of the steps:
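After a 24 h chemical treatment, transiently transfected HepG2 cells were lysed for RNA; reporter transcripts were quantified by fluorescent RT-PCR and capillary electrophoresis, normalised to DMSO.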

Assay [4] concerns the target Retinoic acid receptor alpha (Homo sapiens) (UniProt P10276). Description: ATG_DR5_RAR_CIS: Attagene CIS-FACTORIAL HepG2 Assay for human Retinoic Acid Receptor Alpha (RARE), DR5 submotif (AID 2282934).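 As to AC50: reporter responds to endogenous RAR alpha beta and gamma in HepG2 not RARA alone.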 Conditions: HepG2 Attagene cis-factorial RARE DR5 reporter, mRNA; actives raise or lower the signal. An outline of the steps:
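Reporter transcripts from a DR5-regulated unit, measured via RT-PCR plus capillary electrophoresis, reflect endogenous RAR activity in transiently transfected human HepG2 liver cells. Exposure lasted 24 h; gain or loss of signal scored against DMSO.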

Assay [5] is described as follows: ATG_CMV_CIS: Attagene CIS-FACTORIAL HepG2 Assay for human CMV (Internal Marker) (AID 2282928).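 Also: endpoint acts as a background internal control marker rather than a target.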 Particulars: HepG2 CMV promoter reporter, transcription factor profiling; actives raise or lower the signal. An outline of the steps: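 Readout: fluorescent reporter cDNA fragments separated by capillary electrophoresis after RT-PCR and HpaI cut. Cells: HepG2 carrying transfected cis-promoter reporter constructs, dosed 24 h. Endpoint serves as background internal-marker control, fit bidirectionally versus DMSO.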

Assay [6] is described as follows: ATG_DR4_LXR_CIS: Attagene CIS-FACTORIAL HepG2 Assay for human Liver X Receptor (LXR), DR4 submotif (AID 2282929). Particulars: HepG2 Attagene DR4 cis-reporter, mRNA transcription; actives raise or lower the signal. An outline of the steps:
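Fluorescence intensity of labelled reporter cDNA fragments, separated by capillary electrophoresis, gives the signal. HepG2 cells bearing cis-regulated reporter constructs were treated 24 h; activity fitted bidirectionally relative to DMSO negative control.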

The target of assay [7] is Aryl hydrocarbon receptor (Homo sapiens) (UniProt P35869). The assay is described as follows: ATG_Ahr_CIS: Attagene CIS-FACTORIAL HepG2 Assay for human Aryl Hydrocarbon Receptor (Ahr) (AID 2282930). Particulars: HepG2 AhR cis-factorial reporter transcription; actives raise or lower the signal. An outline of the steps: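 Reporter mRNA levels, quantified by RT-PCR and fluorescent capillary electrophoresis, reflect endogenous AhR transcriptional activity in HepG2 cells carrying transfected cis-promoter reporter constructs. Readout at 24 h post-dose; gain or loss fitted against DMSO baseline.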
Chain of Aryl hydrocarbon receptor (Homo sapiens) (P35869 whole entry, looked up): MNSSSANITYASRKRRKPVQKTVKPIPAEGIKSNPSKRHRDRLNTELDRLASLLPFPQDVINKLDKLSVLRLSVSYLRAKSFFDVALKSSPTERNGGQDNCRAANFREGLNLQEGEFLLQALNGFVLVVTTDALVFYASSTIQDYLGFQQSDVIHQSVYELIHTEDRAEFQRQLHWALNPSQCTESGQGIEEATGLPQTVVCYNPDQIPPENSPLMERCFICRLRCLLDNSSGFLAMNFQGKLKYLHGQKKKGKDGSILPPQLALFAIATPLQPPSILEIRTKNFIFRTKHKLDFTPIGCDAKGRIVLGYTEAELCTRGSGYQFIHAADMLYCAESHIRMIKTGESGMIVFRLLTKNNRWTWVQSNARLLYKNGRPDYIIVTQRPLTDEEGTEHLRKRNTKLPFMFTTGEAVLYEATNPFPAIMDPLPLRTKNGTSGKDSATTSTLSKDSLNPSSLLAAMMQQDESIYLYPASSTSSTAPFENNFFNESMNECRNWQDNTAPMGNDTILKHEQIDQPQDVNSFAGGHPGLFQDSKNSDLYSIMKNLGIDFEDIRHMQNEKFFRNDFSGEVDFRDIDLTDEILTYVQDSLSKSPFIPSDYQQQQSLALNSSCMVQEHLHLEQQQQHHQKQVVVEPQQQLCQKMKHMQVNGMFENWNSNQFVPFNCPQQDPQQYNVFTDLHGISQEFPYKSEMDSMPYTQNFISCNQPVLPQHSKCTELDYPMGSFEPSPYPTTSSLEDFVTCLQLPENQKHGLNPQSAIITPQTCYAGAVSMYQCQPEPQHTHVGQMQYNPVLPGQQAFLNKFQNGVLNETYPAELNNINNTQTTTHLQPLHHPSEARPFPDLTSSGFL

Assay [8] in a line: ATG_AP_1_CIS: Attagene CIS-FACTORIAL HepG2 Assay for human Activator Protein 1 (AP-1) (AID 2282931). Particulars: HepG2 Attagene cis-factorial AP-1 reporter mRNA; actives raise or lower the signal. An outline of the steps:
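Multiplexed HepG2 reporter assay, 24 h dosing. mRNA induction detected by RT-PCR plus capillary electrophoresis. Activity fitted in both directions against DMSO.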

Chain of CCAAT/enhancer-binding protein beta (Homo sapiens) (P17676 whole entry, looked up, the tested form may be a part): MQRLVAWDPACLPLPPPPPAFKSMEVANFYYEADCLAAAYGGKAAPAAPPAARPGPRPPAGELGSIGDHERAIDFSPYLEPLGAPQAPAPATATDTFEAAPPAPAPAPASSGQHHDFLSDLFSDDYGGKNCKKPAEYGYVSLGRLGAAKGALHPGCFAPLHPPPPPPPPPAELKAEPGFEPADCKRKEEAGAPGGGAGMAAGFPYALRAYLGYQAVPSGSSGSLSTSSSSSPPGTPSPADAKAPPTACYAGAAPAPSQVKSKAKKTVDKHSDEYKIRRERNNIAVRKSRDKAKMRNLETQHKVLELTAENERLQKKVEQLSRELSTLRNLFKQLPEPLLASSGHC
Chain of Retinoic acid receptor alpha (Homo sapiens) (P10276 whole entry, looked up): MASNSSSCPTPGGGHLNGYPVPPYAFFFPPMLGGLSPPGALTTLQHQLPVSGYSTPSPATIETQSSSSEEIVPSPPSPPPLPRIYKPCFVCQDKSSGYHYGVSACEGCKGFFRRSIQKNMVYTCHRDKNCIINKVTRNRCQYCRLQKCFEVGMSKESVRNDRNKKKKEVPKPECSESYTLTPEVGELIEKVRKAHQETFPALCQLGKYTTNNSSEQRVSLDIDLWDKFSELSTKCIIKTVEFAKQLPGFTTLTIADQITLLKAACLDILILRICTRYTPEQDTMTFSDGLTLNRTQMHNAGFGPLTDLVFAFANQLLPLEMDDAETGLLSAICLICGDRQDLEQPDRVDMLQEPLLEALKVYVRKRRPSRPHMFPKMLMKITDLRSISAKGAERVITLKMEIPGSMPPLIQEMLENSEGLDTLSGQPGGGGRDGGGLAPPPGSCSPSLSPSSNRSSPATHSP

As for `CC(C)(O)CCc1ccccc1`, the outcome in assay [1], in assay [2], in assay [3] and in assay [4] was inactive.
In the case of `ClCCOCCOCCCl`, the result in assay [1], in assay [5], in assay [6], in assay [7], in assay [8] and in assay [2] was inactive. Besides, the molecule was called inactive in assay [3] and in assay [4].
On to `CC(=O)N(C)C`, for which the result in assay [1], in assay [5], in assay [6], in assay [7], in assay [2] and in assay [3] was inactive. Moreover, the result in assay [4] was inactive.
Usually AC50 stands for the concentration at which the activity in the assay is half-maximal. Regarding `COC(=O)c1cccc(C(=O)OC)c1`, the result in assay [1], in assay [5], in assay [6], in assay [8], in assay [2] and in assay [3] was inactive. In assay [4], the call was inactive. In addition, the AC50 in assay [7] is 71.4 µM (active).
For the molecule `C=C1CC/C=C(\C)CC[C@@H]2[C@@H]1CC2(C)C`, the result in assay [1], in assay [7], in assay [8], in assay [2] and in assay [3] was inactive. For the same molecule, the AC50 in assay [5] was 42.4 µM (active); in assay [6], 61.3 µM (active).
Regarding `[Cl][Dy]([Cl])[Cl]`, the result in assay [1], in assay [5], in assay [7], in assay [8], in assay [2] and in assay [3] was inactive.
Turning to `O=C1CCC(=O)N1`, the result in assay [1], in assay [6], in assay [7], in assay [8], in assay [2] and in assay [3] was inactive.
On to `CCCCCCOC(C)=O`, for which the result in assay [1], in assay [5], in assay [6], in assay [7], in assay [8] and in assay [2] was inactive. The molecule was classed as inactive in assay [3].
Turning to `CC(C)C(=O)OCC=Cc1ccccc1`, the outcome in assay [1], in assay [5], in assay [6], in assay [7], in assay [8] and in assay [2] was inactive. Moreover, the result in assay [3] was inactive.
For the molecule `C=COCC1CCC(COC=C)CC1` (stereo unspecified), the outcome in assay [1], in assay [5], in assay [6], in assay [7], in assay [8] and in assay [2] was inactive. For the same molecule, the molecule was called inactive in assay [3].
`CCC(=O)OCC=Cc1ccccc1`: the outcome in assay [1], in assay [5], in assay [8], in assay [2] and in assay [3] was inactive.
For `CC(=O)CCC=C(C)CCC=C(C)C`, the outcome in assay [1], in assay [5], in assay [6], in assay [7], in assay [2] and in assay [3] was inactive.
Turning to `COc1ccc(OC)cc1`, the result in assay [1], in assay [5], in assay [6], in assay [7], in assay [8] and in assay [2] was inactive. The outcome in assay [3] was inactive.
Consider `CCCCC1CCCCC(=O)O1` (stereo unspecified), for which the outcome in assay [1], in assay [6], in assay [7], in assay [8], in assay [2] and in assay [3] was inactive. Further, the result in assay [4] was inactive.
As for `C=C(C)C(=O)OCCN(C)C`, the outcome in assay [1], in assay [7], in assay [8], in assay [2], in assay [3] and in assay [4] was inactive.
`CCO[Si](CC)(OCC)OCC`: the outcome in assay [1], in assay [5], in assay [7], in assay [8], in assay [2] and in assay [3] was inactive. Further, in assay [4], the outcome was inactive. Also, in assay [6], the AC50 is 155 µM (active).
For the molecule `CCCO`, the outcome in assay [1], in assay [5], in assay [6], in assay [7], in assay [8] and in assay [2] was inactive. The molecule was classed as inactive in assay [3] and in assay [4].
In the case of `CC(C)(O)C(=O)c1ccc(OCCO)cc1`, the result in assay [1], in assay [5], in assay [7], in assay [8], in assay [2] and in assay [3] was inactive.
Turning to `C=C1CC[C@H]2O[C@]2(C)CC[C@@H]2[C@@H]1CC2(C)C`, the outcome in assay [1], in assay [6], in assay [7], in assay [8], in assay [2] and in assay [3] was inactive. Further, the half-maximal activity concentration (AC50) in assay [5] is 191 µM (active).
As to `CCCCCCCCCC(=O)OCC`, the outcome in assay [1], in assay [5], in assay [6], in assay [8], in assay [2] and in assay [3] was inactive. In addition, the concentration at half-maximal activity (AC50) in assay [7] was 58.8 µM (active); in assay [4], 63.2 µM (active).
In the case of `COc1ccc2[nH]cc(CCNC(C)=O)c2c1`, the outcome in assay [1], in assay [5], in assay [6], in assay [7], in assay [8] and in assay [2] was inactive. Also, in assay [3], the call was inactive.
Take `CC12CCC(C1)C(C)(C)C2O` (stereo unspecified): the result in assay [1], in assay [5], in assay [6], in assay [2], in assay [3] and in assay [4] was inactive.
Take `CCCCN(CCCC)CCCCCCN(CCCC)CCCC`: the outcome in assay [1], in assay [6], in assay [7], in assay [8], in assay [2] and in assay [3] was inactive. Also, the molecule was called inactive in assay [4].
As to `CC1=CC(C)C(C=O)C(C)C1` (stereo unspecified) (tested in a mixture with another compound), the outcome in assay [1], in assay [5], in assay [6], in assay [7], in assay [8] and in assay [2] was inactive. In addition, in assay [3], the call was inactive.
For the molecule `N=C1N=C(N)c2ccccc21`, the result in assay [1], in assay [5], in assay [7], in assay [2] and in assay [3] was inactive. In addition, the half-maximal activity concentration (AC50) in assay [6] was 100 µM (active).
As to `C=CC(=O)OCC(CO)(COC(=O)C=C)COC(=O)C=C`, the outcome in assay [1] and in assay [7] was inactive. Besides, the half-maximal activity concentration (AC50) was 5.31 µM (active) in assay [5]; 18 µM (active) in assay [6]; 100 µM (active) in assay [8]; 27.8 µM (active) in assay [2]; 100 µM (active) in assay [3].
Take `CCCCCCOc1ccc(O)cc1`: the outcome in assay [1], in assay [7], in assay [8], in assay [2], in assay [3] and in assay [4] was inactive. In addition, the AC50 was 33.4 µM (active) in assay [5] and 44.1 µM (active) in assay [6].
For `Cc1cccc(O)c1`, the outcome in assay [1], in assay [5], in assay [6], in assay [7], in assay [8] and in assay [2] was inactive. For the same molecule, the outcome in assay [3] was inactive.
For the molecule `CCC(C)(C)c1cc(O)c(C(C)(C)CC)cc1O`, the AC50 in assay [1] is 19.8 µM (active); in assay [6] it was 26.7 µM (active). The result in assay [7], in assay [8], in assay [2] and in assay [3] was inactive.
`OCCN1CCOCC1`: the outcome in assay [1], in assay [5], in assay [6], in assay [7], in assay [8] and in assay [2] was inactive. The molecule was classed as inactive in assay [3] and in assay [4].
As for `Cc1cc(N)n(-c2ccccc2)n1`, the result in assay [1], in assay [5], in assay [6], in assay [8], in assay [2] and in assay [3] was inactive. The call in assay [4] was inactive.
